# Test results taken from PubChem BioAssay (NCI).
# About 79,000 compounds went through this panel and 15% of them were active in at least one assay; those are over-represented in the sample as a whole. Values without a mark were called inactive. Active and inactive are the calls of the source. No stated cut-off is given here; in the data, active means growth inhibition above about 70%; inactive means the rest.
# Experiments:
# [1] = NCI Yeast Anticancer Drug Screen. Data for the rad52 strain (AID 147);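 further: 0% = growth of vehicle-treated control cultures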; conditions: S. cerevisiae rad52 mutant growth inhibition, hits give high values
# How it was run: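 Measured: yeast growth inhibition. System: strain with a defined DNA damage repair alteration. Reference: vehicle-treated control cultures.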
# [2] = NCI Yeast Anticancer Drug Screen. Data for the wt1 strain (AID 149);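 further: 0% = growth of vehicle-treated wt1 cultures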; conditions: S. cerevisiae wt1 strain (SPY 50644) growth inhibition, hits give high values
# How it was run: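 Compounds are added to wt1 yeast cultures. Growth is then measured. Inhibition is expressed relative to vehicle-treated controls.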
# [3] = NCI Yeast Anticancer Drug Screen. Data for the rad50EPP+ strain (AID 151);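 further: 0% = growth of vehicle-treated control cultures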; conditions: S. cerevisiae rad50 mutant strain, hits give high values
# How it was run: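 One strain with a rad50 alteration (rad50EPP+) was compound-treated, its growth then compared to that of vehicle controls.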
# [4] = NCI Yeast Anticancer Drug Screen. Data for the mgt1 strain (AID 153); conditions: S. cerevisiae mgt1 mutant growth inhibition, hits give high values
# How it was run: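 After exposure of the mgt1 yeast mutant to compound, growth was measured and reported as inhibition compared with vehicle controls.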
# [5] = NCI Yeast Anticancer Drug Screen. Data for the rad50 strain (AID 155);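 further: 0% = growth of vehicle-only cultures of the same strain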; conditions: S. cerevisiae rad50 strain growth inhibition, hits give high values
# How it was run: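 Inhibition values express reduced yeast growth in compound-treated cultures relative to vehicle-treated controls.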
# [6] = NCI Yeast Anticancer Drug Screen. Data for the mec2-1 strain (AID 157); conditions: S. cerevisiae mec2-1 strain, hits give high values
# How it was run: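 Test agents were screened against the mec2-1 yeast strain, with defined DNA repair or cell cycle alteration. Growth was scored as inhibition against vehicle-only controls.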
# [7] = NCI Yeast Anticancer Drug Screen. Data for the rad14 strain (AID 159);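 further: 0% = growth of vehicle-treated control cultures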; conditions: S. cerevisiae rad14 strain growth inhibition, hits give high values
# How it was run: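 A mutant yeast strain defective in DNA damage repair is treated with compound; inhibition of its growth is scored against untreated, vehicle-exposed cultures.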
# [8] = NCI Yeast Anticancer Drug Screen. Data for the sgs1 mgt1 strain (AID 161);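 further: 0% = growth of cultures given vehicle only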; conditions: S. cerevisiae sgs1 mgt1 strain, hits give high values
# How it was run: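 Mutant yeast exposed to compound; growth scored against vehicle-only wells.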
# [9] = NCI Yeast Anticancer Drug Screen. Data for the CLN2oe strain (AID 163);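 further: 0% = growth of vehicle-only control cultures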; conditions: S. cerevisiae CLN2oe strain, hits give high values
# How it was run: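 Here, growth inhibition in a cell-cycle-altered yeast strain after compound exposure was quantified against vehicle control growth.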
# [10] = NCI Yeast Anticancer Drug Screen. Data for the cln2 rad14 strain (AID 165);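 further: 0% = growth equal to vehicle treated cultures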; conditions: S. cerevisiae cln2 rad14 strain, hits give high values
# How it was run: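 Growth of compound-exposed yeast (cln2 rad14 genotype) measured and expressed as inhibition relative to vehicle.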
# [11] = NCI Yeast Anticancer Drug Screen. Data for the bub3 strain (AID 167); conditions: S. cerevisiae bub3 mutant strain, hits give high values
# How it was run: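 Steps: expose the mutant yeast strain to compound; grow alongside vehicle-treated cultures; measure growth; express inhibition against the vehicle cultures.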
# [12] = NCI Yeast Anticancer Drug Screen. Data for the wt2 strain (AID 169);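 further: 0% = growth of vehicle-treated yeast cultures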; conditions: S. cerevisiae wt2 strain growth inhibition, hits give high values
# How it was run: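 Genetically defined yeast strains from a DNA-repair/cell-cycle panel were used. Compound-exposed yeast growth was measured, and the inhibition was calculated relative to vehicle treatment.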
# [13] = NCI Yeast Anticancer Drug Screen. Data for the mlh1 strain (AID 171);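 further: 0% = growth of vehicle-treated control cultures of the same strain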; conditions: S. cerevisiae mlh1 strain growth inhibition, hits give high values
# How it was run: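 Here the genetically defined yeast mutant is grown with each compound, and the extent to which its growth falls below that of vehicle-exposed cells is reported.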
# [14] = NCI Yeast Anticancer Drug Screen. Data for the sgs1 strain (AID 173);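 further: 0% = growth of vehicle-only control cultures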; conditions: S. cerevisiae sgs1 mutant, hits give high values
# How it was run: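 Relative growth inhibition, referenced to vehicle, was determined in a yeast strain with a defined alteration affecting DNA damage repair or cell cycle control after compound exposure.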
# [15] = NCI Yeast Anticancer Drug Screen. Data for the mlh1 rad18 strain (AID 175); conditions: S. cerevisiae mlh1 rad18 strain growth inhibition, hits give high values
# How it was run: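 In this whole-cell yeast screen, a strain with altered DNA damage repair is challenged with compound, and its growth is measured against matched vehicle-treated controls.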
# [16] = NCI Yeast Anticancer Drug Screen. Data for the rad18 strain (AID 177); conditions: S. cerevisiae rad18 mutant growth inhibition, hits give high values
# How it was run: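 Screen uses a yeast strain with a defined lesion in DNA damage repair; compound effect is read as loss of growth compared to untreated vehicle cultures.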
# [17] = at 5.0 µM (retest, dose inferred, filed as 0.5)
# [18] = at 50.0 µM (retest, dose inferred, filed as 5.0)
compound,measurement,setting,value
Fc1ccc(NC(=S)SCc2ccc3c(c2)OCO3)cc1F,growth inhibition,[1]; at 1.2 µM,15%
same,growth inhibition,[1]; at 3.7 µM,9%
same,growth inhibition,[1]; at 11.0 µM,71% (active)
same,growth inhibition,[1]; at 33.0 µM,98% (active)
same,growth inhibition,[1]; at 100.0 µM,97% (active)
same,growth inhibition,[2]; at 1.2 µM,6%
same,growth inhibition,[2]; at 3.7 µM,6%
same,growth inhibition,[2]; at 11.0 µM,66%
same,growth inhibition,[2]; at 33.0 µM,98% (active)
same,growth inhibition,[2]; at 100.0 µM,97% (active)
same,growth inhibition,[3]; at 1.2 µM,0%
same,growth inhibition,[3]; at 3.7 µM,27%
same,growth inhibition,[3]; at 11.0 µM,96% (active)
same,growth inhibition,[3]; at 33.0 µM,99% (active)
same,growth inhibition,[3]; at 100.0 µM,99% (active)
same,growth inhibition,[4]; at 1.2 µM,-3%
same,growth inhibition,[4]; at 3.7 µM,12%
same,growth inhibition,[4]; at 11.0 µM,61%
same,growth inhibition,[4]; at 33.0 µM,99% (active)
same,growth inhibition,[4]; at 100.0 µM,96% (active)
same,growth inhibition,[5]; at 1.2 µM,-9%
same,growth inhibition,[5]; at 3.7 µM,22%
same,growth inhibition,[5]; [17],23%
same,growth inhibition,[5]; at 11.0 µM,57%
same,growth inhibition,[5]; at 33.0 µM,99% (active)
same,growth inhibition,[5]; [18],97% (active)
same,growth inhibition,[5]; at 50.0 µM,92.2% (active)
same,growth inhibition,[5]; at 100.0 µM,98% (active)
same,growth inhibition,[6]; at 1.2 µM,-10%
same,growth inhibition,[6]; at 3.7 µM,2%
same,growth inhibition,[6]; [17],-7%
same,growth inhibition,[6]; at 11.0 µM,49%
same,growth inhibition,[6]; at 33.0 µM,99% (active)
same,growth inhibition,[6]; [18],99% (active)
same,growth inhibition,[6]; at 50.0 µM,91.7% (active)
same,growth inhibition,[6]; at 100.0 µM,98% (active)
same,growth inhibition,[7]; at 1.2 µM,-9%
same,growth inhibition,[7]; at 3.7 µM,20%
same,growth inhibition,[7]; at 11.0 µM,65%
same,growth inhibition,[7]; at 33.0 µM,99% (active)
same,growth inhibition,[7]; at 100.0 µM,94% (active)
same,growth inhibition,[8]; [17],31%
same,growth inhibition,[8]; [18],99% (active)
same,growth inhibition,[8]; at 50.0 µM,92.5% (active)
same,growth inhibition,[9]; at 1.2 µM,8%
same,growth inhibition,[9]; at 3.7 µM,28%
same,growth inhibition,[9]; at 11.0 µM,40%
same,growth inhibition,[9]; at 33.0 µM,99% (active)
same,growth inhibition,[9]; at 100.0 µM,98% (active)
same,growth inhibition,[10]; [17],21%
same,growth inhibition,[10]; [18],99% (active)
same,growth inhibition,[10]; at 50.0 µM,91.8% (active)
same,growth inhibition,[11]; at 1.2 µM,-19%
same,growth inhibition,[11]; at 3.7 µM,-11%
same,growth inhibition,[11]; [17],35%
same,growth inhibition,[11]; at 11.0 µM,42%
same,growth inhibition,[11]; at 33.0 µM,98% (active)
same,growth inhibition,[11]; [18],99% (active)
same,growth inhibition,[11]; at 50.0 µM,91.8% (active)
same,growth inhibition,[11]; at 100.0 µM,98% (active)
same,growth inhibition,[12]; at 1.2 µM,-2%
same,growth inhibition,[12]; at 3.7 µM,19%
same,growth inhibition,[12]; at 11.0 µM,58%
same,growth inhibition,[12]; at 33.0 µM,99% (active)
same,growth inhibition,[12]; at 100.0 µM,94% (active)
same,growth inhibition,[13]; at 1.2 µM,-29%
same,growth inhibition,[13]; at 3.7 µM,-28%
same,growth inhibition,[13]; at 11.0 µM,53%
same,growth inhibition,[13]; at 33.0 µM,99% (active)
same,growth inhibition,[13]; at 100.0 µM,96% (active)
same,growth inhibition,[14]; at 1.2 µM,-17%
same,growth inhibition,[14]; at 3.7 µM,-13%
same,growth inhibition,[14]; at 11.0 µM,59%
same,growth inhibition,[14]; at 33.0 µM,99% (active)
same,growth inhibition,[14]; at 100.0 µM,96% (active)
same,growth inhibition,[15]; [17],6%
same,growth inhibition,[15]; [18],98% (active)
same,growth inhibition,[15]; at 50.0 µM,90.5% (active)
same,growth inhibition,[16]; at 1.2 µM,20%
same,growth inhibition,[16]; at 3.7 µM,34%
same,growth inhibition,[16]; at 11.0 µM,73% (active)
same,growth inhibition,[16]; at 33.0 µM,100% (active)
same,growth inhibition,[16]; at 100.0 µM,98% (active)
CC(C)(C)c1nc2c(o1)C(=O)c1ccccc1C2=O,growth inhibition,[1]; at 1.2 µM,-27%
same,growth inhibition,[1]; at 3.7 µM,-22%
same,growth inhibition,[1]; at 11.0 µM,20%
same,growth inhibition,[1]; at 33.0 µM,89% (active)
same,growth inhibition,[1]; at 100.0 µM,98% (active)
same,growth inhibition,[2]; at 1.2 µM,-30%
same,growth inhibition,[2]; at 3.7 µM,-20%
same,growth inhibition,[2]; at 11.0 µM,-5%
same,growth inhibition,[2]; at 33.0 µM,63%
same,growth inhibition,[2]; at 100.0 µM,95% (active)
same,growth inhibition,[3]; at 1.2 µM,-19%
same,growth inhibition,[3]; at 3.7 µM,-17%
same,growth inhibition,[3]; at 11.0 µM,-7%
same,growth inhibition,[3]; at 33.0 µM,87% (active)
same,growth inhibition,[3]; at 100.0 µM,97% (active)
same,growth inhibition,[4]; at 1.2 µM,-21%
same,growth inhibition,[4]; at 3.7 µM,-16%
same,growth inhibition,[4]; at 11.0 µM,19%
same,growth inhibition,[4]; at 33.0 µM,75% (active)
same,growth inhibition,[4]; at 100.0 µM,95% (active)
same,growth inhibition,[5]; at 1.2 µM,-56%
same,growth inhibition,[5]; at 3.7 µM,-15%
same,growth inhibition,[5]; [17],23%
same,growth inhibition,[5]; at 11.0 µM,32%
same,growth inhibition,[5]; at 33.0 µM,90% (active)
same,growth inhibition,[5]; [18],91% (active)
same,growth inhibition,[5]; at 50.0 µM,85.2% (active)
same,growth inhibition,[5]; at 100.0 µM,97% (active)
same,growth inhibition,[6]; at 1.2 µM,11%
same,growth inhibition,[6]; at 3.7 µM,15%
same,growth inhibition,[6]; [17],14%
same,growth inhibition,[6]; at 11.0 µM,27%
same,growth inhibition,[6]; at 33.0 µM,57%
same,growth inhibition,[6]; [18],77% (active)
same,growth inhibition,[6]; at 50.0 µM,94% (active)
same,growth inhibition,[6]; at 100.0 µM,94% (active)
same,growth inhibition,[7]; at 1.2 µM,-15%
same,growth inhibition,[7]; at 3.7 µM,-5%
same,growth inhibition,[7]; at 11.0 µM,13%
same,growth inhibition,[7]; at 33.0 µM,79% (active)
same,growth inhibition,[7]; at 100.0 µM,98% (active)
same,growth inhibition,[8]; [17],32%
same,growth inhibition,[8]; [18],70% (active)
same,growth inhibition,[8]; at 50.0 µM,93.3% (active)
same,growth inhibition,[9]; at 1.2 µM,-3%
same,growth inhibition,[9]; at 3.7 µM,-8%
same,growth inhibition,[9]; at 11.0 µM,6%
same,growth inhibition,[9]; at 33.0 µM,65%
same,growth inhibition,[9]; at 100.0 µM,96% (active)
same,growth inhibition,[10]; [17],3%
same,growth inhibition,[10]; [18],42%
same,growth inhibition,[10]; at 50.0 µM,92.1% (active)
same,growth inhibition,[11]; at 1.2 µM,-3%
same,growth inhibition,[11]; at 3.7 µM,12%
same,growth inhibition,[11]; [17],52%
same,growth inhibition,[11]; at 11.0 µM,36%
same,growth inhibition,[11]; at 33.0 µM,87% (active)
same,growth inhibition,[11]; [18],90% (active)
same,growth inhibition,[11]; at 50.0 µM,93% (active)
same,growth inhibition,[11]; at 100.0 µM,97% (active)
same,growth inhibition,[12]; at 1.2 µM,-41%
same,growth inhibition,[12]; at 3.7 µM,-26%
same,growth inhibition,[12]; at 11.0 µM,32%
same,growth inhibition,[12]; at 33.0 µM,72% (active)
same,growth inhibition,[12]; at 100.0 µM,94% (active)
same,growth inhibition,[13]; at 1.2 µM,-6%
same,growth inhibition,[13]; at 3.7 µM,-3%
same,growth inhibition,[13]; at 11.0 µM,25%
same,growth inhibition,[13]; at 33.0 µM,81% (active)
same,growth inhibition,[13]; at 100.0 µM,96% (active)
same,growth inhibition,[14]; at 1.2 µM,7%
same,growth inhibition,[14]; at 3.7 µM,-10%
same,growth inhibition,[14]; at 11.0 µM,36%
same,growth inhibition,[14]; at 33.0 µM,88% (active)
same,growth inhibition,[14]; at 100.0 µM,95% (active)
same,growth inhibition,[15]; [17],21%
same,growth inhibition,[15]; [18],86% (active)
same,growth inhibition,[15]; at 50.0 µM,91.5% (active)
